Experimental data reported in PubChem BioAssay.
The source made the active and inactive calls. How the calls were made is not given here.

These compounds were tested against Pantothenate synthetase (Mycobacterium tuberculosis (strain ATCC 25618 / H37Rv)) (UniProt P9WIL5) (assay: Coupled enzyme confirmation of inhibitors against recombinant Mtb PanC (AID 375;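 further: 0% = full reaction with vehicle and 100% = no enzyme background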)). Settings: coupled enzyme assay; at 10 µM, stronger effect = higher value.
Pantothenate synthetase (Mycobacterium tuberculosis (strain ATCC 25618 / H37Rv)), sequence (P9WIL5 whole entry, looked up): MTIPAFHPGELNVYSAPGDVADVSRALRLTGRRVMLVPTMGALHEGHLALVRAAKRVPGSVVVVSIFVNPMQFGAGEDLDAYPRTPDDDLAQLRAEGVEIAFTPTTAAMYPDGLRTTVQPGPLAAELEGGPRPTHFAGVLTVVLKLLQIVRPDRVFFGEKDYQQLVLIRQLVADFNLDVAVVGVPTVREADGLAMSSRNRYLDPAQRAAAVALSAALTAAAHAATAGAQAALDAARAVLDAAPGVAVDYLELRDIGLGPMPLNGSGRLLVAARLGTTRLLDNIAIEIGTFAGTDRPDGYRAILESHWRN
`COc1ccc(C)cc1S(=O)(=O)N(CC(=O)O)c1ccccc1` was tested, and the inhibition was 0% (inactive).
With `CC(NC(=O)NCCCC(=O)O)(C(F)(F)F)C(F)(F)F` the inhibition was 0% (inactive).
In the case of `Cc1cnnc2c1-c1nonc1CC2`, the inhibition is reported as 4% (inactive).
In the case of `Cc1nnc(SCC(=O)NC(C)(C)C)n1CCc1ccccc1`, the inhibition is reported as 0% (inactive).
With `O=C(CSc1nnc2scc(-c3ccccc3)n12)Nc1nsc(-c2ccccc2)n1` the inhibition was 1% (inactive).
`CN1CCCC(OC(=O)COc2ccc(Br)cc2)C1` (centres undefined) was tested, and the inhibition was 3% (inactive).
In the case of `O=C(CN1C(=O)C2C3C=CC(C3)C2C1=O)NCc1ccc2c(c1)OCO2` (centres undefined), the inhibition is reported as 0% (inactive).
In the case of `O=C(CNC(=O)c1ccccc1C(=O)O)c1ccccc1`, the inhibition is reported as 0% (inactive).
`CCCCCn1c(CCNC(=O)CCC)nc2ccccc21` was tested, and the inhibition was 0% (inactive).
`COc1ccc(OC)c(NC(=O)CS(=O)(=O)Cc2nc(-c3ccccc3C)oc2C)c1` was tested, and the inhibition was 0% (inactive).
With `Nc1nonc1NC(=O)CSc1nc2ccccc2s1` the inhibition was 0% (inactive).
For `CC(=O)Nc1c2c(nn1-c1ccc(C)cc1C)CSC2`, the inhibition was 0% (inactive).
In the case of `Cc1cccc(-n2nnnc2SCc2csc(-c3ccccc3)n2)c1`, the inhibition is reported as 0% (inactive).
`COc1cccc(C2=NOC(C(=O)N3CCc4ccccc4C3)C2)c1` (centres undefined) was tested, and the inhibition was 0% (inactive).
In the case of `Cc1cc(NS(=O)(=O)c2ccc(N)cc2)no1`, the inhibition is reported as 1% (inactive).
With `CCCC(c1nnnn1Cc1ccc(OC)cc1)N1CCN(c2ccccc2OC)CC1` (centres undefined) the inhibition was 0% (inactive).
For `Clc1ccccc1OCc1nn2c(-c3ccncc3)nnc2s1`, the inhibition was 0% (inactive).
In the case of `Cc1nnc(SCCCn2c(N3CCCCC3)nc3c2c(=O)[nH]c(=O)n3C)s1`, the inhibition is reported as 0% (inactive).
With `O=C(CCN1CCc2ccccc2C1)Nc1ccc2c(c1)OCO2` the inhibition was 0% (inactive).
For `COc1cc(C)nc(NS(=O)(=O)c2ccc(C)cc2)n1`, the inhibition was 5% (inactive).
For `O=c1c2cn[nH]c2nc(SCc2ccc3c(c2)OCCO3)n1-c1ccccc1`, the inhibition was 3% (inactive).
In the case of `COC(=O)c1[nH]c2ccc(F)cc2c1NS(=O)(=O)c1ccc(OC)cc1OC`, the inhibition is reported as 14% (inactive).
With `O=C(CNCC1CCCO1)Nc1ccccc1-n1cccc1` (centres undefined) the inhibition was 2% (inactive).
In the case of `O=C(NC1=NCCS1)c1nc(-c2ccccc2)n(-c2ccccc2)n1`, the inhibition is reported as 3% (inactive).
With `COc1ccc(Br)cc1C(=O)Nc1nnn(C)n1` the inhibition was 0% (inactive).
`CCc1c(C(=O)N2CCOCC2)csc1C` was tested, and the inhibition was 0% (inactive).
With `CN(C)C(=O)N1CCN(C(=O)c2ccco2)CC1` the inhibition was 0% (inactive).
`CCN(CCNC(=O)C1CCN(S(=O)(=O)CC)CC1)c1ccccc1` was tested, and the inhibition was 2% (inactive).
`Cc1cccc(NC(=O)CSc2nnc(-c3cc(C)n(-c4ccccc4)c3C)o2)c1C` was tested, and the inhibition was 0% (inactive).
For `CCOC(=O)C1=C(c2ccccc2)N2CCS(=O)(=O)N=C2S1`, the inhibition was 0% (inactive).
For `COc1ccc(NC(=O)CSC2=C(C#N)C(c3ccco3)C3=C(CCCC3=O)N2)c(OC)c1` (centres undefined), the inhibition was 16% (inactive).
In the case of `Cc1cc(=O)n2[nH]c(COc3ccccc3)nc2n1`, the inhibition is reported as 6% (inactive).
In the case of `COC(=O)c1ccc(-n2nnnc2SCc2nn[nH]n2)cc1`, the inhibition is reported as 0% (inactive).
With `CCOc1nc(-c2ccccc2O)nc2ccccc12` the inhibition was 0% (inactive).
`CC(C(=O)NCc1cccnc1)N1C(=O)c2ccccc2C1=O` (centres undefined) was tested, and the inhibition was 0% (inactive).
`CCOC(=O)c1sc(NC(=O)CSc2nc3c(cc2C#N)CCC3)c(C#N)c1C` was tested, and the inhibition was 10% (inactive).
For `CCC1CCCCN1c1nc(-c2ccncc2)nc2ccccc12` (centres undefined), the inhibition was 1% (inactive).
`Cc1ccc(C2CC(c3cccc(Br)c3)Nc3nnnn32)cc1` (centres undefined) was tested, and the inhibition was 1% (inactive).
`CC(C)(C)OC(=O)N1CC=C2C(C#N)=C(N)C(C#N)(C#N)[C@H](c3cccnc3)[C@H]2C1` was tested, and the inhibition was 5% (inactive).
